# Experimental data taken from PubChem BioAssay (NCI).
# Values joined by “and” are separate entries in the source; they are usually repeats but may differ in a detail not shown here. Equal entries are not always repeated. The panel holds about 79,000 compounds, 15% with a hit somewhere; the sample as a whole holds those more often. Active and inactive are the calls of the source. Cut-off read from the data, not from the text of the source: active = growth inhibition above about 70%; inactive = the rest.
# Key:
# [1] = NCI Yeast Anticancer Drug Screen. Data for the rad50 strain (AID 155);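 note: 0% = growth of vehicle-only cultures of the same strain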; details: S. cerevisiae rad50 strain growth inhibition, active compounds read high; at 50.0 µM unless noted
# Procedure, shortened: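 Vehicle-treated cultures provide the reference for the growth inhibition reported for compound-exposed, repair-deficient yeast.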
# [2] = NCI Yeast Anticancer Drug Screen. Data for the mec2-1 strain (AID 157); details: S. cerevisiae mec2-1 strain, active compounds read high; at 50.0 µM unless noted
# Procedure, shortened: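 Using mec2-1 yeast: add compound, measure growth, express inhibition versus vehicle-treated cultures.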
# [3] = NCI Yeast Anticancer Drug Screen. Data for the sgs1 mgt1 strain (AID 161);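 note: 0% = growth of cultures given vehicle only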; details: S. cerevisiae sgs1 mgt1 strain, active compounds read high; at 50.0 µM unless noted
# Procedure, shortened: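 Compounds are added to genetically altered yeast, and growth is compared with cultures given vehicle alone to give percent inhibition.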
# [4] = NCI Yeast Anticancer Drug Screen. Data for the cln2 rad14 strain (AID 165);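 note: 0% = growth equal to vehicle treated cultures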; details: S. cerevisiae cln2 rad14 strain, active compounds read high; at 50.0 µM unless noted
# Procedure, shortened: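 Yeast strain cln2 rad14, bearing defects in cell cycle control and DNA repair, serves as the test system; values reflect growth inhibition compared with vehicle.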
# [5] = NCI Yeast Anticancer Drug Screen. Data for the bub3 strain (AID 167); details: S. cerevisiae bub3 mutant strain, active compounds read high; at 50.0 µM unless noted
# Procedure, shortened: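 Mutant yeast screening strain plus compound; vehicle-treated cultures serve as the 0% inhibition reference.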
# [6] = NCI Yeast Anticancer Drug Screen. Data for the mlh1 rad18 strain (AID 175); details: S. cerevisiae mlh1 rad18 strain growth inhibition, active compounds read high; at 50.0 µM unless noted
# Procedure, shortened: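 Steps: expose repair-defective yeast to compound; measure growth; express inhibition against vehicle-treated controls.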
SMILES,growth inhibition [1],growth inhibition [2],growth inhibition [3],growth inhibition [4],growth inhibition [5],growth inhibition [6]
Cc1ccc([N+](=O)[O-])cc1N,31% (inactive),25.4% (inactive),4.15% (inactive),23.2% (inactive),17.1% (inactive),14.7% (inactive)
O=C1OC(C(O)C(O)CO)C(O)=C1O (centres undefined),16.8% (inactive) and 0.95% (inactive),3.7% (inactive) and 13.8% (inactive),-11.3% (inactive) and -13.8% (inactive),4.25% (inactive) and -8.15% (inactive),2.75% (inactive) and -8.6% (inactive),19.7% (inactive) and 6.2% (inactive)
Cc1ccc(S(=O)(=O)CCN2CCN(C)CC2)cc1,8.6% (inactive),-9.25% (inactive),-12.7% (inactive),-26% (inactive),-2.65% (inactive),1.05% (inactive)
Cc1cc(=O)[nH]c(NNC(C#N)c2ccc(O)cc2)n1 (centres undefined),-26% (inactive),-51.3% (inactive),-48.4% (inactive),-7.6% (inactive),-18.6% (inactive),-41.8% (inactive)
Cc1ccc(S(=O)(=O)N(C)c2ccc3c(c2)C(=O)c2ccccc2-3)cc1,20.6% (inactive),14.2% (inactive),37% (inactive),-44.5% (inactive),56% (inactive),26.4% (inactive)
COC(=O)C(C(=O)C(=O)Nc1ccccc1OC)c1csc(-n2nc(-c3ccccc3)cc2-c2ccccc2)n1 (centres undefined),0.65% (inactive),-7.85% (inactive),-11.2% (inactive),21.4% (inactive),52.1% (inactive),4.95% (inactive)
CCOC(=O)/C=C1\SC(C)(C)C1NC(=O)OCc1ccccc1 (centres undefined),-73.2% (inactive),-30.5% (inactive),-6.15% (inactive),-18.1% (inactive),-0.2% (inactive),-15% (inactive)
CCN(CC)C(=O)/C=C/c1ccccc1,-54.9% (inactive),-28.6% (inactive),-6.05% (inactive),-33.2% (inactive),1.7% (inactive),-14.8% (inactive)
CN(C)c1ccc(/C=C(\NC(=O)c2ccccc2)c2nc3ccccc3c(=O)o2)cc1,8.45% (inactive),10.3% (inactive),3.95% (inactive),11.5% (inactive),-15.8% (inactive),-9.3% (inactive)
CC(=O)c1ccc(NC(=O)C(=O)C(C(=O)c2ccc(Cl)c(Cl)c2)C2OC(=O)c3ccccc32)cc1 (centres undefined),44.6% (inactive),38.8% (inactive),13.7% (inactive),54.1% (inactive),60.3% (inactive),49.3% (inactive)
CC1=C(C(=O)OC(C)(C)C)C(c2ccc([N+](=O)[O-])cc2)C(C(=O)OC(C)(C)C)=C(C)N1,0.2% (inactive),-4.9% (inactive),3.85% (inactive),12.2% (inactive),-12.8% (inactive),15.4% (inactive)
O=C(ON=C1C=CC(=NOC(=O)c2ccccc2)C=C1)c1ccccc1,10.2% (inactive),-20.6% (inactive),9.35% (inactive),17.3% (inactive),1.15% (inactive),7.6% (inactive)
COc1cc(O)c(C/C=C/c2ccccc2)cc1O,49.6% (inactive),21.4% (inactive),27.6% (inactive),-12.3% (inactive),29.1% (inactive),64.9% (inactive)
CCc1cccc(CC)c1N1C(=O)CC(Sc2ccccc2N)C1=O (centres undefined),-18.1% (inactive),-16.3% (inactive),-14.8% (inactive),-0.85% (inactive),-9.5% (inactive),-25.8% (inactive)
CCCCCCCCCCCCCCCCCc1c(Cl)c(Cl)c(Cl)c(Cl)c1Cl,47% (inactive),-4% (inactive),26.4% (inactive),-45.1% (inactive),-2.75% (inactive),-6.6% (inactive)
Cc1cc(C)c(F)c(C)c1F,-7.95% (inactive),-4.6% (inactive),-5.45% (inactive),-15.8% (inactive),5.9% (inactive),-2.3% (inactive)
CCOC1=Nc2ccccc2C1(C)CCO (centres undefined),-45.5% (inactive),-13.2% (inactive),-23.1% (inactive),-62.2% (inactive),-5% (inactive),-4.3% (inactive)
CC(C)=C1C2C(C13C(=O)OC(C)(C)OC3=O)C2(C)C (centres undefined),-10.5% (inactive),-16.9% (inactive),-11.6% (inactive),7.9% (inactive),-21.6% (inactive),-9.2% (inactive)
CCN(CC)CCN=c1nc(/C=C\C=C\NN(C)C(=S)SC)c(C)nn1C,-49.7% (inactive),-7.95% (inactive),-15% (inactive),-12.3% (inactive),-1.05% (inactive),-12.8% (inactive)
COC1=NS(=O)(=O)C2CCCCCCC2O1 (centres undefined),11.1% (inactive),-2.85% (inactive),1.15% (inactive),-74.2% (inactive),10.6% (inactive),-7.4% (inactive)

SMILES,growth inhibition [1],growth inhibition [2],growth inhibition [3],growth inhibition [4],growth inhibition [5],growth inhibition [6]
Cc1ccc(NCC(=O)N2CC(=O)Nc3ccccc32)c(C)c1,-26.2% (inactive),-39.1% (inactive),-43.8% (inactive),-3.4% (inactive),-27.7% (inactive),-31.3% (inactive)
c1ccc(CSCc2cnc[nH]2)cc1,-1.3% (inactive),0.6% (inactive),-1.95% (inactive),14.8% (inactive),5.7% (inactive),-6.95% (inactive)
C/C(CC(=O)Nc1cc(Cl)c(Cl)cc1Cl)=N\NS(=O)(=O)c1ccc(C)cc1,-3.05% (inactive),-6.8% (inactive),3.35% (inactive),-53.9% (inactive),-1.2% (inactive),2.75% (inactive)
CCN(CC)CCCC(C)Nc1cc(OC)c2nc(C)ccc2c1OC (centres undefined),-2.35% (inactive),-0.4% (inactive),-14.2% (inactive),-5.9% (inactive),-3.2% (inactive),14.9% (inactive)
Nn1c(NNC(=O)C(=O)Nc2cc(Cl)c(Cl)cc2Cl)n[nH]c1=S,-6.05% (inactive),-16.1% (inactive),-6.45% (inactive),23.8% (inactive),19.2% (inactive),1.4% (inactive)
COc1ccc2occ(CCC(=O)O)c2c1,6.4% (inactive),-0.75% (inactive),-2.25% (inactive),-25.9% (inactive),-1.1% (inactive),6.9% (inactive)
COc1ccc(-c2nnc(N)s2)cc1OC,16.4% (inactive),2.7% (inactive),2.8% (inactive),-1.6% (inactive),-7.05% (inactive),6.35% (inactive)
Cc1ncc(C(N)=S)c(N)n1,9.95% (inactive),-0.05% (inactive),-0.15% (inactive),-47.4% (inactive),-8.55% (inactive),14.3% (inactive)
C=C(COc1ccc(OC)cc1)C(C)(C)C,18.9% (inactive),13.3% (inactive),-17.4% (inactive),-14.4% (inactive),14.7% (inactive),-19.5% (inactive)
CCCCCCCCCCCCCC(=O)OCCC(C)C,-5.85% (inactive),0.25% (inactive),7.25% (inactive),-18.9% (inactive),3.4% (inactive),-7.3% (inactive)
Cc1ccc(S(=O)(=O)N2CCCSCC2)cc1,-11.6% (inactive),-6.7% (inactive),-17.5% (inactive),-6.95% (inactive),-11.6% (inactive),-16.1% (inactive)
NC1(CC(=O)O)CCN(Cc2ccccc2)CC1,4.05% (inactive),13% (inactive),3.9% (inactive),-7.05% (inactive),-1.15% (inactive),2.4% (inactive)
Oc1c(CN2CCOCC2)ccc(CN2CCOCC2)c1O,13.4% (inactive),17.3% (inactive),-14.1% (inactive),4.55% (inactive),16.1% (inactive),35.5% (inactive)
O=c1[nH]n(Cc2ccccc2CCl)c2ccc([N+](=O)[O-])cc12,24.1% (inactive),13.3% (inactive),-10.8% (inactive),24% (inactive),4.1% (inactive),3.7% (inactive)
CNc1cc([N+](=O)[O-])ccc1Br,10.2% (inactive),4.2% (inactive),-1.1% (inactive),-2.95% (inactive),7.5% (inactive),-14.9% (inactive)
CC(=O)c1cccc(NC(=O)Oc2ccc(-c3ccccc3)cc2Cl)c1,99.2% (active),99.6% (active),99.5% (active),98.8% (active),99.5% (active),99.3% (active)
O/N=C(Sc1ccccn1)/C(=N/O)Sc1ccccn1,-7.25% (inactive),0% (inactive),-2.9% (inactive),-3.05% (inactive),4.7% (inactive),4.9% (inactive)
O=C(O)CC(O)(CC(=O)O)C(=O)O,25% (inactive),17.9% (inactive),-19.6% (inactive),3.65% (inactive),-0.25% (inactive),9.25% (inactive)
O=C1Cc2c(-c3ccc(Cl)cc3)cc(-c3ccccc3)nc2-c2ccccc2N1,-16.9% (inactive),-17.8% (inactive),-10.9% (inactive),4.95% (inactive),-11.2% (inactive),-52% (inactive)
